Experiments:
Experiment in all cases: PBM binding z-score (relative to random genomic background probes); higher = stronger binding; sequences stand for … in GC…GCGATTGACAGCGTAGAATGAAGG
[1] = tested on: FXR:RXRa (NR concentration 270 nM, RXRa partner concentration 90 nM)
Outline: (§1)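 Ligand-free nuclear receptor dimers were bound for 1 h to custom Agilent 4×180K protein-binding microarrays. Detection used antibodies against each partner (one per run). Binding z-scores rest on regression-normalized fluorescence, with random background probes as the reference.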

[2] = tested on: LXRa:RXRa (NR concentration 270 nM, RXRa partner concentration 90 nM)
Outline: as §1

[3] = tested on: LXRa homodimer (NR concentration 270 nM)
Outline: as §1

[4] = tested on: LXRb:RXRa (NR concentration 270 nM, RXRa partner concentration 90 nM)
Outline: as §1

[5] = tested on: LXRb homodimer (NR concentration 270 nM)
Outline: as §1

[6] = tested on: PPARa:RXRa (NR concentration 270 nM, RXRa partner concentration 90 nM)
Outline: as §1

[7] = tested on: PPARg:RXRa (NR concentration 180 nM, RXRa partner concentration 90 nM)
Outline: as §1

[8] = tested on: PPARg:RXRa 270nM:90nM, anti-RXR (NR concentration 270 nM, RXRa partner concentration 90 nM)
Outline: as §1

[9] = tested on: PPARg:RXRa 30nM:10nM, anti-RXR (NR concentration 30 nM, RXRa partner concentration 10 nM)
Outline: as §1

[10] = tested on: PPARg:RXRa 90nM:30nM, anti-RXR (NR concentration 90 nM, RXRa partner concentration 30 nM)
Outline: as §1

[11] = tested on: PPARg:RXRa DBDmut IVT, anti-RXR (DBD mutation: RXRa K156A/R161A, NR concentration 270 nM, RXRa partner concentration 90 nM)
Outline: as §1

[12] = tested on: PPARg:RXRa IVT, anti-PPARg (NR concentration 270 nM, RXRa partner concentration 90 nM)
Outline: as §1

[13] = tested on: PPARg DBDmut:RXRa IVT, anti-PPARg (DBD mutation: PPARg1 K132A/R137A, NR concentration 270 nM, RXRa partner concentration 90 nM)
Outline: as §1

[14] = tested on: PPARg DBDmut IVT, anti-PPARg (DBD mutation: PPARg1 K132A/R137A, NR concentration 270 nM)
Outline: as §1

[15] = tested on: PPARg homodimer (NR concentration 180 nM)
Outline: as §1

[16] = tested on: PXR:RXRa (NR concentration 270 nM, RXRa partner concentration 90 nM)
Outline: as §1

[17] = tested on: PXR homodimer (NR concentration 270 nM)
Outline: as §1

[18] = tested on: RARa:RXR (NR concentration 270 nM, RXRa partner concentration 90 nM)
Outline: as §1

[19] = tested on: RARa homodimer (NR concentration 270 nM)
Outline: as §1

[20] = tested on: RARb:RXRa (NR concentration 270 nM, RXRa partner concentration 90 nM)
Outline: as §1

Row | Sequence | PBM binding z-score [1] | PBM binding z-score [2] | PBM binding z-score [3] | PBM binding z-score [4] | PBM binding z-score [5] | PBM binding z-score [6] | PBM binding z-score [7] | PBM binding z-score [8] | PBM binding z-score [9] | PBM binding z-score [10] | PBM binding z-score [11] | PBM binding z-score [12] | PBM binding z-score [13] | PBM binding z-score [14] | PBM binding z-score [15] | PBM binding z-score [16] | PBM binding z-score [17] | PBM binding z-score [18] | PBM binding z-score [19] | PBM binding z-score [20]
1 | TGAATTAGGTTAAAGATCAGGGAACGTGGCGTCG | 0.694 | 0.724 | 0.0716 | 0.548 | 0.342 | 4.09 | 6.76 | 7.47 | 5.99 | 8.06 | 6.08 | 5.63 | 0.86 | 1.43 | 1.58 | 0.403 | 0.276 | 1.12 | 1.04 | 1.19
2 | TCTTGTAGATCAAGCAGGTTCAGAAAGCCTGAGT | 0.0146 | 0.179 | -0.177 | 0.301 | -0.777 | 0.691 | -0.504 | 1.16 | 2.45 | 1.72 | 1.67 | 0.23 | -0.203 | -0.258 | -0.265 | 1.42 | 0.458 | 0.45 | -0.397 | -0.164
3 | CATAGAGGGTCAGCTAGGCCAGAGTAGGGACGGC | 3.11 | 2.04 | -0.237 | 1.37 | 0.495 | 3.45 | 2.23 | 2.06 | 0.47 | 1.23 | 1.42 | 2.21 | 0.395 | 0.25 | 1.26 | 1.2 | -0.122 | 1.9 | -0.0533 | 3.82
4 | ACTAGCAGGCCAAGTTTGTGTCACTCAAACAAAG | -0.566 | -0.667 | -0.358 | -0.814 | -0.886 | -0.219 | -0.46 | -0.574 | -0.538 | -0.746 | 0.66 | 0.636 | -0.284 | -0.278 | -0.972 | -0.323 | -0.685 | -0.217 | -0.826 | 0.471
5 | TTAATGAGGTTAAAGATCAGGGAACGTGGCGTCG | 3.44 | 3.14 | 0.612 | 2.28 | 0.716 | 5.01 | 6.53 | 7.02 | 6.34 | 7.88 | 4.2 | 4.61 | 2.12 | 1.16 | 1.89 | 2.4 | 0.342 | 3.61 | 1.1 | 2.33
6 | TTACCAAGCTGAGCTGAGGTCGTTGATCCAACTC | 0.0307 | -0.149 | -0.687 | -0.148 | -1.09 | 0.413 | -0.752 | -0.18 | -0.479 | -0.597 | -0.796 | -0.588 | -0.701 | -1.02 | -1.16 | 1.06 | 0.0399 | 0.708 | -1.15 | 0.0389
7 | ACAGACAGGTAATGAAGGTAACTCAGGCTATCAT | 0.224 | 0.251 | 0.0515 | 0.0112 | 0.161 | 0.173 | 0.58 | -0.0336 | -0.0735 | -0.327 | -0.129 | 0.574 | 0.213 | 0.735 | 0.348 | 0.147 | 0.218 | 0.263 | 0.161 | 0.169

— the supplement of paper PMC6555819
